Measurements as given in the supplement of paper PMC11417369.
± gives the standard deviation of the averaged measurements. Whole data set: some 25,000 sequences, median “ln(normalized median fluorescence intensity)” near 7.9, cut for the highest 2% near 11. The entries come from a sample that favours the highest values as a whole.

What follows are sequences tested on PfAP2-I AP2 domain 3 (GST-tagged) (assay: gcPBM binding intensity (ln(normalized median fluorescence intensity)); higher = stronger DNA binding).
How it was run: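 Probes on an Agilent 4 × 180k array were primer-extended, double-stranded and 36 bp long, taken from intergenic genomic regions, with negative controls added. GST-tagged P. falciparum DNA-binding domains from E. coli, about 25 μg on average, were applied to the array for 1 h in 1× PBS containing 1% milk, 0.2 mg/ml BSA, 0.5% salmon testes DNA and 0.03% Triton X-100. Binding intensity, obtained after Alexa488 anti-GST antibody detection and a 488 nm scan, is the highest Masliner-normalised natural-log median intensity across replicate spots of either probe orientation.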

Sequence | gcPBM binding intensity (ln)
AAAGAAATTATTTGTTGTACATATGTTATTTTTTTT [XGTACX_site7570] | 7.75 ± 0.25
TTTATCAAAATAAATGCACACAAATTGCACATATCT [CACACA_site8281] | 10.31 ± 0.035
AAATAAAGAATATAAATACACACTTAAATATATATT [CACACA_site4007] | 7.58 ± 0.61
TTTATGTATTTTTATGCACACATGCGTGGCTTATAT [CACACA_site4374] | 10.79 ± 0.064
ATTTATAATGATTTTTTTAGTAATCTTGTTATTTTT [XGTACX_negctrl_site373] | 7.38 ± 0.54
CGTTGTAGGGAATGTAGTACAGTTATTATTTTATTA [XGTACX_site2429] | 7.88 ± 0.24
ATATATATATATGCATGTACATATATTTGTTATATC [XGTACX_site3197] | 9.22 ± 0.27
TTAATTAAATATAGGGGTACATATTATATATGTTTT [XGTACX_site3677] | 7.76 ± 0.42
ACATATATTTTTTTTTGTACATATAAATATATATAT [XGTACX_site6491] | 8.7 ± 0.39
ATTCACAAATATATGGTGCATAATATATATATATAT [GTGCAC_site9674] | 11.31 ± 0.078
TATATATAATATTATACACACATATCTGCATAATAT [CACACA_site4202] | 8.13 ± 0.49
CATATAAAAATGTGCACACACACACCGATATATATT [CACACA_site4940] | 9.59 ± 0.17
TATATATTAAAAATAGTGCAAAATAATATATATATA [GTGCAC_site9716] | 10.78 ± 0.021
TTTTATTGTTGTTATACACACCATATAAAATATTTC [CACACA_site4983] | 7.92 ± 0.6
TAAATATATTTCATGACATGCAACTTGTTTTTTTGT [TGCATGCA_site456] | 7.63 ± 0.7
ATGGATTTTACCATAGCACACATATATGAATATTTT [CACACA_site8535] | 7.96 ± 0.54
GTAATTTTTTTCTATACACACATATATATAATATAT [CACACA_site2655] | 8.12 ± 0.58

Sequence | gcPBM binding intensity (ln)
ATTGTCAAAACACGCACACACATATACATAATAACA [CACACA_site1742] | 8.2 ± 0.37
TATATATATATAATAGTGCATAAATAAATATATAAA | 11.2 ± 0.45
TCAACATTTAAAAATAGTACTCATAAACCTTTCGAA [XGTACX_site4111] | 7.42 ± 0.46
AAAATTAAAATATCACGTACGAAGAAAAAATTAAGA [XGTACX_site6437] | 7.86 ± 0.54
ATTACAATATATACGTGTACATATTACCACCGCTAC [XGTACX_site2308] | 8.46 ± 0.7
AAATAAAAATTAAAAAAATAGAAACGAATTGAATGC [TGCATGCA_negctrl_site365] | 7.83 ± 0.64
CTCATAGTTGGGTGCACACAAAAAATTAAAAAAATA [CACACA_site3032] | 11.1 ± 0.81
TATTTTATATAAAGGTGTACTTATACAAAAATATAT [XGTACX_site7435] | 8.14 ± 0.28
ATATATATATATATATGTACATATTATTATTTTGAT [XGTACX_site4752] | 9.22 ± 0.49
AATTTAATATAATGCACACATAAAAAAAAAAAAAAA [CACACA_site123] | 11.2 ± 0.78
TGCATAATTAAAAATGGTACACTGTATTTATAATAT [XGTACX_site1575] | 7.95 ± 0.61
TAATTTCTTAGGTATTGTACAAATATTATATGATAT [XGTACX_site256] | 7.55 ± 0.59
CACATATATATGTGTGCATGTTGTATTATATATTTA [TGCATGCA_site632] | 8.69 ± 0.46
GCTTATATTAATAAGGTGCTTTTTATTTCGTGTGTA [GTGCAC_site9649] | 9.06 ± 0.15
TTATACCTATATTTAACACACATTTGATAAAGTGCC [CACACA_site6732] | 7.76 ± 0.61
AATAAAAAAAAATGCACACATATATATATATATATA [CACACA_site2421] | 9.67 ± 0.52
